Test results as given in PubChem BioAssay (NCATS).
Where “and” joins values, the source holds several entries; their conditions need not be identical. Identical values can stand only once. Inconclusive results are not listed. More than one record can exist for a structure, and the calls need not agree. Calls of active or inactive are those of the source. Calls follow the shape of the dose curve; as a rule, active = well fitted curve in the direction sought with a large enough effect; inconclusive = small, poorly fitted or top-dose-only effect, or another doubt; inactive = no such curve, though single readings can be large; an effect the other way counts as inactive or inconclusive.

Experiments:
CRL-7250 = normal cell line; experiment: Cytotoxic Profiling of Annotated Libraries Using Quantitative High-Throughput Screening (AID 1296008); conditions: Five cell lines viability, CellTiter-Glo ATP luminescence, 48-72 h; max response: hits give low values; also: nearly all actives have a fitted effect of over 60% in size; also: potency is read from the fitted curve at half-maximal effect
In short: (§1)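 Compounds were pin-transferred onto cells and incubated 48 or 72 hr at 37 degree Celsius, 95% humidity. CellTiter-Glo was added, plates sat 10 min at room temperature, then ATP-coupled luminescence was imaged as the viability read-out.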

HEK293 = experiment: as above; conditions: Five cell lines viability, CellTiter-Glo ATP luminescence, 48-72 h; max response: hits give low values
In short: as §1

KB-3-1 = experiment: as above; conditions: Five cell lines viability, CellTiter-Glo ATP luminescence, 48-72 h; max response: hits give low values
In short: as §1

MCC-13 = experiment: qHTS assay to identify novel small-molecules to repurpose for Merkel cell carcinoma treatment (AID 1296009); conditions: MCC and control cell lines, CellTiter-Glo viability, 72 h; series mostly up to 46 µM; also: nearly all actives have a fitted effect of over 60% in size; also: potency is read from the fitted curve at half-maximal effect
In short: (§2)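 Luminescence from CellTiter-Glo, read 10 min after addition at room temperature, reported viability following a 72 hr, 37 degree celsius treatment with NPC or MIPE compounds in titration; values normalized to plate controls.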

MCC-26 = experiment: as above; conditions: MCC and control cell lines, CellTiter-Glo viability, 72 h; series mostly up to 46 µM
In short: as §2

MKL-1 = experiment: as above; conditions: MCC and control cell lines, CellTiter-Glo viability, 72 h; series mostly up to 46 µM
In short: as §2

MKL-2 = experiment: as above; conditions: MCC and control cell lines, CellTiter-Glo viability, 72 h; series mostly up to 46 µM
In short: as §2

UISO = experiment: as above; conditions: MCC and control cell lines, CellTiter-Glo viability, 72 h; series mostly up to 46 µM
In short: as §2

WaGa = experiment: as above; conditions: MCC and control cell lines, CellTiter-Glo viability, 72 h; series mostly up to 46 µM
In short: as §2

HaCat [1] = experiment: Cytotoxic Profiling of Annotated Libraries Using Quantitative High-Throughput Screening (AID 1296008); conditions: Five cell lines viability, CellTiter-Glo ATP luminescence, 48-72 h; max response: hits give low values; also: nearly all actives have a fitted effect of over 60% in size; also: potency is read from the fitted curve at half-maximal effect
In short: as §1

NIH3T3 = experiment: as above; conditions: Five cell lines viability, CellTiter-Glo ATP luminescence, 48-72 h; max response: hits give low values
In short: as §1

HACAT [2] = experiment: qHTS assay to identify novel small-molecules to repurpose for Merkel cell carcinoma treatment (AID 1296009); conditions: MCC and control cell lines, CellTiter-Glo viability, 72 h; at 44.8 µM (top of the series) unless noted; also: nearly all actives have a fitted effect of over 60% in size; also: potency is read from the fitted curve at half-maximal effect
In short: as §2

CAOV3 = experiment: Primary qHTS to identify gynecologic anti-cancer compounds using libraries of approved drugs and bioactive compounds (AID 1345084); conditions: Gynecologic cancer cell panel viability, ATPlite luminescence, 48 h; series mostly up to 57.5 µM; also: nearly all actives have a fitted effect of over 55% in size
In short: (§3)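 Cells, 1,000 per well, were allowed to settle for 16 h at 37 C before compound addition. Five concentrations were tested for 48 h, and viability was read by ATPlite luminescence after 15 min at room temperature.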

C33A = experiment: as above; conditions: Gynecologic cancer cell panel viability, ATPlite luminescence, 48 h; series mostly up to 57.5 µM
In short: as §3

CASKI = experiment: as above; conditions: Gynecologic cancer cell panel viability, ATPlite luminescence, 48 h; series mostly up to 57.5 µM
In short: as §3

HEK293T = experiment: qHTS assay to identify novel small-molecules to repurpose for Merkel cell carcinoma treatment (AID 1296009); conditions: MCC and control cell lines, CellTiter-Glo viability, 72 h; at 44.8 µM (top of the series) unless noted; also: nearly all actives have a fitted effect of over 60% in size; also: potency is read from the fitted curve at half-maximal effect
In short: as §2
% is scaled to controls: 0 for no effect and ±100 for the full control effect.

CCCCCCCCCCCCCC(=O)N[C@H](CO)[C@H](O)c1ccc([N+](=O)[O-])cc1
inactive: max response (KB-3-1) 5.57% | Potency (MCC-13) | Potency (MCC-26) | Potency (MKL-1) | Potency (MKL-2) | Potency (UISO) | Potency (WaGa)
active: Potency (CRL-7250) 9.35 µM | Potency (HEK293) 5.26 µM

CCC(C)SSc1ncc[nH]1 (stereo unspecified)
inactive: max response (CRL-7250) -3.49% | outcome (HaCat [1]) | max response (NIH3T3) -14.8% | outcome (HACAT [2]) | Potency (MCC-26)
active: Potency (HEK293) 13.2 µM | Potency (MKL-2) 16.6 µM | Potency (WaGa) 23.5 µM

COC(=O)Nc1ccc(-c2nc(N3CCOCC3)c3cnn(C4CCN(C(=O)OC)CC4)c3n2)cc1
active: Potency (CRL-7250) 0.332 µM | Potency (HEK293) 1.66 µM | Potency (KB-3-1) 1.48 µM | Potency (NIH3T3) 4.18 µM | Potency (UISO) 0.526 µM | Potency (WaGa) 6.62 µM

CC(O)=C(C#N)C(=O)Nc1ccc(C(F)(F)F)cc1
inactive: max response (CRL-7250) -8.07% | max response (HaCat [1]) -27.6% | Potency (MCC-13) | Potency (MCC-26)
active: Potency (HEK293) 11.8 µM

Cc1cc(OCCCS(C)(=O)=O)cc(C)c1-c1cccc(COc2ccc3c(c2)OC[C@H]3CC(=O)O)c1
inactive: max response (CRL-7250) -33.3% | max response (HaCat [1]) -16.3% | max response (NIH3T3) -18.7% | Potency (MCC-13) | Potency (MCC-26) | Potency (MKL-1)
active: Potency (HEK293) 20.9 µM

CC[C@H](CC#N)OC(=O)N[C@@H](C)c1cccc(NC(=O)Nc2ccc(-c3cnco3)c(OC)c2)c1
active: Potency (CRL-7250) 1.66 µM and 1.03 µM | Potency (HEK293) 0.418 µM | Potency (KB-3-1) 1.32 µM and 1.64 µM | Potency (NIH3T3) 1.18 µM and 1.3 µM | Potency (MCC-13) 4.18 µM
inactive: Potency (CAOV3)

CC(=O)Nc1cccc(-n2c(=O)n(C3CC3)c(=O)c3c(Nc4ccc(I)cc4F)n(C)c(=O)c(C)c32)c1
active: Potency (CRL-7250) 0.164 µM | Potency (HEK293) 11.8 µM | Potency (HaCat [1]) 3.32 µM and 5.17 µM | Potency (NIH3T3) 418 nM and 259 nM
inactive: max response (KB-3-1) -5.06% and 7.25% | Potency (MCC-26) | Potency (MKL-1) | Potency (MKL-2) | Potency (UISO) | Potency (WaGa) | Potency (C33A) | Potency (CAOV3) | Potency (CASKI)

Cn1cc(-c2ccc3nnc(Sc4ccc5ncccc5c4)n3n2)cn1
inactive: max response (CRL-7250) -0.0054% | outcome (HEK293) | max response (HaCat [1]) 1.95% | max response (KB-3-1) 3.63% | outcome (HEK293T) | Potency (MCC-13) | Potency (MCC-26) | Potency (MKL-1) | Potency (MKL-2) | Potency (UISO) | Potency (WaGa)

Cc1cccc(Nc2nc(N[C@@H]3CCCC[C@H]3N)ncc2C(N)=O)c1
inactive: outcome (CRL-7250) | max response (HaCat [1]) -5.8% | Potency (MCC-13) | Potency (MKL-2) | Potency (UISO) | Potency (WaGa)
active: Potency (HEK293) 14.8 µM

O=C1NC(=O)C(=Cc2ccc(-c3ccc(F)cc3O)o2)S1
inactive: max response (CRL-7250) -7.89% | max response (HEK293) -12.7% | max response (HaCat [1]) -35.3% | max response (NIH3T3) -4.39% | Potency (MCC-13) | Potency (MCC-26) | Potency (MKL-1) | Potency (UISO)

O=C(c1ccc(F)c(F)c1Nc1ccc(I)cc1F)N1CC(O)([C@H]2CCCCN2)C1
active: Potency (CRL-7250) 2.96 µM | Potency (HEK293) 26.4 µM | Potency (HaCat [1]) 7.43 µM | Potency (NIH3T3) 8.33 µM
inactive: Potency (MCC-26) | Potency (MKL-1) | Potency (UISO) | Potency (WaGa)

Cn1cnc(-c2cc3nccc(Oc4ccc(NC(=S)NC(=O)Cc5ccccc5)cc4F)c3s2)c1
active: Potency (CRL-7250) 26.4 µM | Potency (HEK293) 23.5 µM | Potency (NIH3T3) 11.8 µM and 13 µM | Potency (UISO) 18.7 µM
inactive: Potency (MCC-13) | Potency (MKL-1) | Potency (MKL-2) | Potency (WaGa) | Potency (C33A) | Potency (CASKI)

Cc1cnc(Nc2cccc(CN3CCOCC3)c2)nc1Nc1cccc(S(=O)(=O)NC(C)(C)C)c1
inactive: outcome (CRL-7250) | max response (HaCat [1]) -19.2% | outcome (HaCat [1]) | max response (KB-3-1) 6.82% | max response (NIH3T3) -17.3% | outcome (HACAT [2]) | outcome (HEK293T) | Potency (MCC-13) | Potency (MCC-26) | Potency (MKL-1) | Potency (MKL-2) | Potency (UISO) | Potency (WaGa) | Potency (C33A)
active: Potency (KB-3-1) 2.31 µM

Cc1cc(-c2ncc(CC(=O)Nc3ccc(-c4cnccn4)cn3)cc2C)ccn1
active: Potency (CRL-7250) 10.5 µM and 6.51 µM | Potency (HEK293) 9.35 µM and 8.2 µM
inactive: max response (HaCat [1]) -23.2% and -10.9% | max response (NIH3T3) -16.2% and -6.07% | Potency (MCC-13) | Potency (MCC-26) | Potency (CAOV3) | Potency (CASKI)
